High-throughput results as filed in PubChem BioAssay.
Shown is part of a subset that was picked to be rich in hits.
Marburg entry inh – qHTS for inhibitors of binding or entry into cells for Marburg Virus; Marburg virus pseudotyped entry inhibition, cell reporter; Potency, µM (highest dose often 37.8 µM), for the others: top-dose activity change, negative = inhibition, most hits filed as inhibitors; 300,000 tested, 1.8% active; AID 540276, 2011; calls by dose curve; tested in HEK293 cells; note: potency is the fitted concentration of half-maximal effect; % is set by controls: 0 for no effect and ±100 for the full control effect
Shiga toxin inh – A qHTS for Small Molecule Inhibitors of Shiga Toxin; Vero cells, Shiga toxin protein synthesis inhibition reporter; inhibition, % at 38.7 µM; 290,000 tested, 9.2% active; in the data active = inhibition mostly above about 28%, no sharp cut-off; inactive = mostly below about 43%; note: 0% is about no effect
LASV entry inh – qHTS for Inhibitors of binding or entry into cells for Lassa Virus; Lassa virus pseudotype entry inhibition, cell reporter; Potency, µM (series often up to 37.9 µM), inactives show top-dose activity change, negative = inhibition, most hits filed as inhibitors; 300,000 tested, 1.2% active; AID 540256, 2011; calls by dose curve; tested in HEK293 cells; note: potency is the fitted concentration of half-maximal effect; % is set by controls: 0 for no effect and ±100 for the full control effect; nearly all actives have a fitted effect of over 50% in size
CHX counter – Cycloheximide Counterscreen for Small Molecule Inhibitors of Shiga Toxin. cell reporter, cycloheximide protein synthesis inhibition counterscreen. 300,000 tested, 12% active. max response, %; in the data active = max response mostly above about 13%, no sharp cut-off; inactive = mostly below about 14%; note: read at 38.3 µM for the half of the compounds with a filed dose; 0% is about no effect
Vaccinia mCherry – qHTS for Stage-Specific Inhibitors of Vaccinia Orthopoxvirus: mCherry Reporter Primary qHTS; Vaccinia virus mCherry reporter infection, fluorescence; Potency, µM (titrated, usually from 36.5 µM), for inactives: at the top dose activity change, negative = inhibition, hits mostly inhibitors; 310,000 tested, 0.63% active; calls by dose curve; tested in A549 cells; note: potency is the fitted concentration of half-maximal effect; % is set by controls: 0 for no effect and ±100 for the full control effect; nearly all actives have a fitted effect of over 35% in size
VACV Venus inh – qHTS for Stage-Specific Inhibitors of Vaccinia Orthopoxvirus: Venus Reporter Primary qHTS; 330,000 tested, 0.46% active; Potency, µM (series often up to 36.5 µM), without a hit: at the top dose activity change, negative = inhibition, actives largely listed as inhibitors; Vaccinia virus Venus reporter expression, fluorescence; calls by dose curve; tested in A549 cells; note: potency is the fitted concentration of half-maximal effect; % is set by controls: 0 for no effect and ±100 for the full control effect; nearly all actives have a fitted effect of over 30% in size
Starred values were filed as active, the others as inactive; i = inactive; ? = inconclusive; nt = no result shown; [ ] = remark or other dose.

SMILES	Marburg entry inh	Shiga toxin inh	LASV entry inh	CHX counter	Vaccinia mCherry	VACV Venus inh
COc1cc(/C=C2\C(=N)N3N=C(S(C)(=O)=O)SC3=NC2=O)ccc1OS(=O)(=O)c1ccc(C)cc1	nt	20	nt	24*	nt	nt
c1ccc(Cn2ncc3c(NCc4ccco4)ncnc32)cc1	?	2	?	-2	-16%	-19%
O=C(Nc1ccc2c(c1)OCO2)c1ccc2nc[nH]c2c1	?	68*	6%	52*	nt	-4%
Cc1cc(NC(=O)CSCC(=O)OCc2nnc(-c3ccccc3)o2)no1	2%[46.1 µM]	30	18%[46.1 µM]	16*	-5%	-12%
CCCCCCCCCCCCCCCCCCNC(=O)OC[C@@H](COP(=O)([O-])OCC[n+]1ccsc1)OC	-26%	nt	nt	nt	nt	nt
O=C(c1noc2c1CCc1ccccc1-2)N1CCc2ccccc2C1	0%	60*	nt	28*	nt	nt
COc1ccc(OC)c(NC(=O)CCn2cccn2)c1	nt	nt	?	nt	-5%	-7%
Cc1ccc(NCCC(=O)c2cccs2)cc1Cl	?	53*	12%	29*	-2%	-10%
CN(C)CCOC1c2ccccc2CCc2ccc3ccccc3c21 (stereo not drawn)	5µM*	nt	?	nt	?	-19%
NS(=O)(=O)c1cccc(NC(=O)CCCC2CCCCC2)c1	?	60*	19%[46.1 µM]	14	-14%	0%
C/C(=N\Nc1nc(N)cc(Cl)n1)c1cccc(N)c1	?	39*	5%	52*	-26%	-16%
Cc1cc(C(=O)N2CCc3c([nH]c4ccccc34)C2c2cccc(Cl)c2)nn1C (stereo not drawn)	nt	50*	nt	45*	nt	nt
O=C(Nc1cc(C(F)(F)F)cc(C(F)(F)F)c1)c1cc(Cl)ccc1O	nt	-3	nt	-6	nt	nt
N/C(=N\OC(=O)CCCOc1ccccc1)c1ccccn1	2%[46.1 µM]	42*	6%[46.1 µM]	26*	i	-21%
COc1cc(O)c2c(=O)c3c(OC)c(O)ccc3oc2c1	19%	56*	12%	37*	-28%	-23%
O=S(=O)(c1ccccc1Cl)N1CCN(c2nc(-c3ccccc3)nc3ccccc23)CC1	nt	nt	nt	nt	1%	-10%
COc1ccc(NC(=O)c2ccc3ncsc3c2)c2ccccc12	31%	17	-8%	4	-14%	-2%
Cc1cc(-c2ccc(C)c(S(=O)(=O)NCCc3ccccc3)c2)on1	nt	nt	-16%[46.1 µM]	nt	-14%	-14%
COc1cccc(NC(=O)c2oc3ccccc3c2NC(C)=O)c1	?	47*	6%	37*	nt	nt
Cc1ccc2c(=O)c(C(=O)c3ccccc3)cn(CC(=O)Nc3ccc(C)c(Cl)c3)c2n1	nt	nt	3%[46.1 µM]	nt	-12%	-17%
COc1ccc(C)cc1/C=C/C(=O)N1CCN(S(=O)(=O)c2cccs2)CC1	nt	nt	nt	nt	i	-20%
COc1cc(OC)cc(-c2nc3ccccc3c(=O)n2OC(=O)c2ccc(C)c(C)c2)c1	11µM*	18	?	9	?	?
O=C(CN1C(=O)C2(SCC(=O)N2c2cccc(F)c2)c2ccccc21)NCc1ccccc1Cl (stereo not drawn)	nt	nt	-11%[46.1 µM]	nt	-16%	-11%
CC1CCC/C(=N\NC(=S)Nc2ccccc2)C1 (stereo not drawn)	?	102*	?	79*	i	-5%
Cc1ccc(COc2ccc(/C=N/O)cc2)cc1	?	87*	?	43*	-6%	-21%
SMILES	Marburg entry inh	Shiga toxin inh	LASV entry inh	CHX counter	Vaccinia mCherry	VACV Venus inh
NNC(=O)c1[nH]c(-c2ccccc2)cc1-c1ccccc1	nt	-11	nt	-2	nt	nt
Nc1ccn([C@@H]2O[C@H](CO)[C@@H](O)[C@@H]2O)c(=O)n1	?	2	?	-1	0.5µM*	?
CCN1C(=O)[C@H]2[C@H]3CN=C(SCc4ccccc4)N3[C@@](CC)(C(=O)OC)[C@H]2C1=O	nt	nt	nt	nt	-15%	-3%
COc1cc(C(=O)O/N=C(\N)c2cccc([N+](=O)[O-])c2)cc(OC)c1OC	-1%	8	-15%	6	-17%	-12%
Clc1cccc(N/N=C/c2ccncc2)c1	?	20	10%	31*	-8%	-24%
CCN(CC)C(=O)C1=C(C)N(CCCOC)C(=O)C(CC(=O)NC2CCCC2)C1 (stereo not drawn)	nt	nt	nt	nt	-14%	-7%
Cc1ccc(C2(COC(=O)C(C)C)CO2)c(OC(=O)C(C)C)c1 (stereo not drawn)	nt	13	nt	10*	-7%	-5%
COC(=O)[C@@H]1CCCN1Cc1ccc2c(c1)CN(Cc1ccc3c(c1)OCCO3)CCO2	nt	nt	nt	nt	-15%	-11%
